About 9,100 (2.8%) of roughly 320,000 compounds were called active. Another 3% or so got no clear call; they are omitted. The full list was thinned out, with actives kept by preference. Unmarked numbers belong to inactive results. The call rests on the fitted dose curve; in most records, active means well fitted activation curve with a large enough effect; inconclusive means small, poorly fitted or top-dose-only effect; inactive means no such curve, though single readings can be large or run the other way.
Assay: qHTS Assay for Rab9 Promoter Activators; further: nearly all actives have a fitted effect of over 60% in size; on activation, negative = inhibition: % of control where 0% means no effect
Details: Huh7 Rab9 promoter-luciferase reporter, luminescence, 24 h; series mostly up to 9.22 µM; activation, negative = inhibition: at the top concentration
Procedure, shortened: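 Luminescence read-out: Huh7 cells stably expressing Rab9-luciferase, treated 24 h with compound at 37 °C, then lysed with luciferase reagent for 10 min at ambient before reading.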
Potency means the concentration at half of the fitted maximal effect.

SMILES | activation, negative = inhibition | Potency
O=C(Nc1nnc(-c2ccco2)o1)c1ccc(S(=O)(=O)N2CCOCC2)cc1 | -11.2% | –
O=C(Nc1ccc(Br)cn1)c1ccc([N+](=O)[O-])cc1Cl | – | 2.51 µM (active)
O=C(NCC(=O)N1CCCCCCC1)c1ccccc1Cl | 19.2% | –
Cc1cccc(N(C)C(=O)CN2C(=O)COc3ccc(S(=O)(=O)N4CCCCCC4)cc32)c1 | -3.86% | –
COc1ccc(NC(=O)CSc2nc3ccccc3c(=O)n2C)cc1 | -9.43% | –
CN(C(=O)COC(=O)CCCc1c[nH]c2ccccc12)c1c(N)n(Cc2ccccc2)c(=O)[nH]c1=O | -3.62% | –
CC(C)(C)OC(=O)NCCCCCNC(=O)c1[nH]cnc1C(=O)Nc1nccs1 | -0.539% | –
CC1Cc2ccccc2N1S(=O)(=O)c1cccc(C(=O)NCC(c2ccco2)N2CCCC2)c1 (centres undefined) | -2% | –
Cc1ccccc1CSCC(=O)NC(=O)NC(C)(C)C | 7.27% | –
O=c1ccc2c(-c3ccccc3S(=O)(=O)O)c3ccc(O)c(O)c3oc-2c1O | -11.8% | –
C=CCNc1nc(Nc2ccc(Cl)cc2)nc(OC)n1 | 14.8% | –
CCCN(CCC)c1ccc(C(O)c2nnc(-c3ccccc3)o2)cc1 (centres undefined) | 25.4% | –
CS(=O)(=O)c1sc2nc(-c3ccccc3)cc(-c3ccccc3)c2c1N | -6.49% | –
CN(CC(=O)Nc1ccc(F)c(F)c1F)C(=O)Cn1cnc2c1c(=O)n(C)c(=O)n2C | 0.736% | –
O=C(OCC(=O)N1CCCCCC1)c1cnc(Cl)c(Cl)c1 | 2.37% | –
O=C(CCSc1ccccc1)N1CCN(c2ccccc2F)CC1 | – | 3.55 µM (active)
Cc1cc(NC(=O)CSc2nnc(-c3ccc(Cl)s3)o2)no1 | -1.01% | –
CCOc1ccccc1NC(=O)Cc1cccs1 | -0.154% | –
CCN(C(=O)COC(=O)Cc1c(F)cccc1Cl)c1c(N)n(Cc2ccccc2)c(=O)[nH]c1=O | -0.28% | –
COC(=O)CNS(=O)(=O)c1ccc(OC)cc1 | -1.55% | –
Cc1ccc(N/C=C/C(=O)c2ccccc2)cc1C | – | 0.562 µM (active)
Cc1cc2c(=O)n(C)c(SCC(=O)c3cc4ccccc4o3)nc2s1 | 1.71% | –
O=C(CSc1nnc(CN2CCCC2)n1-c1ccc(F)cc1)c1ccc2c(c1)OCO2 | -4.68% | –
CC(C)Oc1ccc(C(=O)NCC(=O)Nc2ccc3c(c2)CCC3)cc1 | -4.39% | –
Cc1c(CNCCc2ccccc2)c(C(=O)O)c(C)n1-c1ccccc1 | 0.0378% | –
COc1cccc(/C=C/c2ccc3ccccc3n2)c1OC(C)=O | – | 0.447 µM (active)

SMILES | activation, negative = inhibition | Potency
CCCC(=O)n1nc(-c2ccccc2)nc1N | -0.188% | –
Cc1occc1-c1nnc(SCC(=O)NC2(C#N)CCCC2)n1C | -3.34% | –
Cc1ccc(S(=O)(=O)CCC(=O)OCC(=O)NCCc2ccc(S(N)(=O)=O)cc2)cc1 | -4.91% | –
O=C(CNS(=O)(=O)c1ccc2c(c1)OCCCO2)N1CCN(c2ccc(F)cc2)CC1 | -6.68% | –
Cc1nc2ccc(NC(=O)C(F)(F)F)cc2o1 | 1.46% | –
CCOC(=O)Cn1nnnc1C | -2.92% | –
Cc1ccc(NC(=O)c2sccc2C)cc1[N+](=O)[O-] | – | 1.78 µM (active)
N#CCC(=O)Nc1ccc(C(=O)OCC(=O)Nc2sc3c(c2C#N)CCCC3)cc1 | -8.12% | –
Cc1cccc(NC(=O)Nc2cccc(Oc3c(F)c(F)c(F)c(F)c3F)c2)c1 | -10.1% | –
CC(C)c1ccc(Nc2ncccc2C#N)cc1 | – | 3.55 µM (active)
C=C(C)CNc1cc(S(=O)(=O)N2CCOCC2)ccc1Oc1ccccc1 | -9.64% | –
Nc1c(C(=O)Nc2ccc3c(c2)OCCO3)nnn1Cc1ccccc1 | – | 1.26 µM (active)
Cc1ccc(Nc2nc(N)nc(CSc3nnc(C)s3)n2)cc1 | – | 4.47 µM (active)
COc1cccc(NC(=O)c2cc(S(=O)(=O)N3CCc4ccccc43)cn2C)c1 | -7.88% | –
CC(=O)c1c(C)[nH]c(C(=O)Nc2cc(S(=O)(=O)N(C)C)ccc2C)c1C | 15% | –
Cc1ccc(C)c(NC(=O)CCC(=O)NNC(=O)c2cccs2)c1 | -4.78% | –
CCCCC/C=C/C1=CC(=O)C[C@H](c2ccc(Cl)cc2)C1 | 1.49% | –
COc1ccc(-c2nn(-c3ccccc3)cc2/C=C\C(=O)Nc2ccc(C(=O)O)cc2)cc1 | -2.58% | –
COc1ccc2cc(C3=CC(=O)C[C@H](c4ccc5c(c4)OCO5)C3)ccc2c1 | -6.22% | –
Cn1nc(C(=O)OCC(=O)N(Cc2ccccc2)C(C)(C)C)c2ccccc2c1=O | -5.8% | –
NC(=O)CSc1nnc(NC(=O)c2ccc3ccccc3c2)s1 | – | 2.82 µM (active)
CCCc1ccc(-c2csc(NC(=O)Cc3cccs3)n2)cc1 | -8.16% | –
COc1ccc(NC(=O)CSc2nnc(C3CC3)n2C)cc1S(=O)(=O)N1CCCCC1 | -1.73% | –
COc1ccc(Oc2c(Cl)cnn(-c3ccccc3)c2=O)cc1 | -8.14% | –
O=C(C(=O)N1CCc2ccccc2C1)N1CCc2ccccc2C1 | -5.85% | –
COc1ccc(OC)c(NC(=O)c2cnn(-c3ccccc3Cl)c2NC(=O)c2ccco2)c1 | 3.75% | –

SMILES | activation, negative = inhibition | Potency
c1ccc(CN=C2Nc3ccccc3CS2)nc1 | – | 0.891 µM (active)
CCCC[C@]12Cc3cc(OC)c(OC)cc3C(O1)C1=C(CC3(CCCCC3)OC1=O)O2 | -3.75% [at 1.84 µM] | –
O=c1c(Cl)c(NC2CC2)cnn1-c1ccccc1 | 12.3% | –
O=Cc1ccc(Oc2cccc(C(F)(F)F)c2)nc1 | -3.19% | –
O=C(Nc1nnc(-c2ccccc2F)s1)c1ccccc1F | – | 0.708 µM (active)
CCCCN(CC)C(=O)c1ccccc1Oc1ccccc1 | -13.1% | –
O=C(Nc1ccc(Cl)cc1)OCc1cc(-c2ccccc2)on1 | 0.695% | –
CCCN(C(=O)c1nc2nccc(C)n2n1)c1c(N)n(Cc2ccccc2)c(=O)[nH]c1=O | -4.22% | –
C=CC1(C)CC(=O)C2(O)C(C)(O1)C(OC(C)=O)C(O)C1C(C)(C)CCC(O)C12C (centres undefined) | 3.8% [at 46.1 µM] | –
Cc1ccc(-c2csc(NC(=O)c3cccs3)n2)cc1 | – | 3.55 µM (active)
CCCCCCCCC(=O)NCCOc1ccccc1 | 0.417% | –
COC(=O)c1ccc(NCC(=O)c2ccccc2)cc1 | – | 1.78 µM (active)
O=C(Nc1cccnc1)c1noc2c1CCCCC2 | – | 1.58 µM (active)
CCn1nc(C(=O)OCC(=O)N2c3ccccc3CC2C)c2ccccc2c1=O (centres undefined) | 10.4% | –
CC(=O)Cn1cnc2c(cnn2-c2ccccc2)c1=O | 14.2% | –
CCn1c(SCC(=O)NCC2CCCO2)nc2ccccc21 (centres undefined) | -4.36% | –
Cc1cc(C)nc(Nc2n[nH]c(-c3ccccc3N)n2)n1 | – | 0.501 µM (active)
COc1ccc([C@H]2CC(=O)C=C(/C=C/c3ccccc3)C2)cc1 | 29.8% | –
CN(c1ccccc1)S(=O)(=O)c1ccc(Cl)c(C(=O)NCCc2c[nH]c3ccccc23)c1 | -1.2% | –
O=C(CN1CCN(S(=O)(=O)c2ccc(Cl)s2)CC1)N1CCCCC1 | 1.18% | –
CC1(C)CC(=O)C=C(c2ccc3ncccc3c2)C1 | -3.31% | –
COc1ccc(OC)c(S(=O)(=O)Nc2c(C)nn(C)c2C)c1 | -1.82% | –
CCOc1ccc(-n2c(SCC(N)=O)nnc2-c2ccco2)cc1 | 0.124% | –
O=C(Nc1ccncc1)c1ccc([N+](=O)[O-])cc1Cl | 1.06% [at 1.84 µM] | –
COc1ccc(-c2noc(-c3cccc(OC)c3OC)n2)cc1OC | – | 2.24 µM (active)
CC(C)CNC(=S)Nc1ccc(F)cc1 | -7.72% | –

SMILES | activation, negative = inhibition | Potency
CCN(CC)S(=O)(=O)c1ccc(N2CCOCC2)c(NC(=O)c2ccc(=O)n(C)n2)c1 | -4.8% | –
Cc1cc(CO)nn1-c1ccc([N+](=O)[O-])cc1 | -2.25% | –
CCOC(=O)c1ccc(NC(=S)Nc2cc(C)cc(C)n2)cc1 | 8.83% | –
Cc1ccc(C(=O)Nc2ccc(NC(=O)c3cccs3)cc2)c(C)c1 | -2.4% | –
Cc1cccc(S(=O)(=O)CC(=O)Nc2nc(-c3ccccc3)cs2)c1 | 7.63% | –
CC(C)N(Cc1nc(-c2ccc3c(c2)OCO3)no1)CC1CCC(=O)N1 (centres undefined) | -1.11% | –
O=C(NCCCN1CCOCC1)c1cc(-c2cccc(O)c2)on1 | -6.12% | –
Brc1ccc(-c2noc(-c3ccccc3)n2)o1 | – | 1.26 µM (active)
O=C(NCC1CCC(C(=O)O)CC1)OCc1ccccc1 (centres undefined) | -5.42% | –
COc1cc(NC(=O)c2cccs2)ccc1NC(=O)c1ccccc1Cl | 1.49% | –
COc1ccc2c(c1OC)C(=O)OC2Nc1nc(-c2ccccc2)cs1 (centres undefined) | -18.4% | –
O=C(OCC(=O)N1CCN(C(=O)c2ccco2)CC1)c1ccc(Cl)c(Cl)c1 | -2.48% | –
O=[N+]([O-])c1ccc2nc(-c3ccccn3)[nH]c2c1 | – | 2.51 µM (active)
COc1ccccc1C(=O)NCC(=O)OCC(=O)Nc1nnc(-c2ccccc2)o1 | -0.991% | –
CN(Cc1ccccc1)S(=O)(=O)c1nnc(NC(=O)c2ccccc2F)s1 | 0.085% | –
O=C(Nc1cccc(-n2cnnn2)c1)c1cccnc1 | -7.65% | –
COc1ccc2[nH]c(C(=O)Nc3ccccc3Cl)cc2c1 | -0.505% | –
COc1ccc(C(=O)NCCNc2ccc([N+](=O)[O-])cn2)cc1 | -2.26% | –
O=C1N/C(=N\N=C\c2ccco2)SC1Cc1ccc(F)cc1 (centres undefined) | 0.456% | –
CC(=O)c1ccc(OCCCC(=O)Nc2ccc(C)c(S(=O)(=O)N3CCOCC3)c2)cc1 | -10.3% | –
O=C(CN1CCCCCC1)Nc1ccc(Br)cc1[N+](=O)[O-] | 2.95% | –
CC(C)c1nc2cc(C(=O)NC(C)c3cnn(C)c3)ccc2o1 (centres undefined) | 13.4% | –
COc1cccc(NC(=O)CN(C)C(=O)c2cc(C3CC3)nn2-c2ccccc2)c1 | 6.6% | –
CC(=O)c1c(C)[nH]c(C(=O)OCC(=O)Nc2c(C)n(C)n(-c3ccccc3)c2=O)c1C | -1.35% | –
CCCCn1nc(C(=O)Nc2cccc(C(=O)NC3CC3)c2)c2ccccc2c1=O | 1.93% | –
CC(=O)N1CCOc2ccc(S(=O)(=O)N3CCC(C(=O)Nc4ccccc4F)CC3)cc21 | -0.393% | –

Reference: PubChem BioAssay AID485297 (National Center for Advancing Translational Sciences (NCATS), 2010)
